# Source: PubChem
# Only some compounds are listed: those with a hit (about 4.7% of all), similar ones and a draw of the others.
# TRHR agonist = TRH receptor (human) agonism | activation, % at 2 µM | hit rate 0.18% among 360,000 | AID 493084 | P34981 | TRHR cells, calcium flux fluo-8, FDSS agonist mode; further: 0% is about no effect
# Target sequence (P34981 whole entry, looked up): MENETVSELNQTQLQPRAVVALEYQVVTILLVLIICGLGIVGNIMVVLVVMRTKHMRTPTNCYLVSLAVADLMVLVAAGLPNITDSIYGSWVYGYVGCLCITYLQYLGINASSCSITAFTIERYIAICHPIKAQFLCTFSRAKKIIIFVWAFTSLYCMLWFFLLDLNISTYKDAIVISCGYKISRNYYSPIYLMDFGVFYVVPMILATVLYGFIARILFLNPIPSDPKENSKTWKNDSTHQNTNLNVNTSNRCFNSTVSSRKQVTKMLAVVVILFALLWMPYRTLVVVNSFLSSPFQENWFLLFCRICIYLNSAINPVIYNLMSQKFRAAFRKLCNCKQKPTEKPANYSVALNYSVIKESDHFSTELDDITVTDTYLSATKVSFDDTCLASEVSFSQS
#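 Steps: seed TRHR cells overnight; add fluo-8 no-wash Ca dye, RT 30 min–1.5 h; record 10 s baseline; pin-transfer compounds; monitor fluorescence 1 cycle/s for the agonist window. Calcium increases flag candidate agonists.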
# TRHR enhancer = allosterically enhances the human TRH receptor; TRHR cells, fluo-8 calcium fluorescence, EC20 TRH enhancement; enhancement, % at 2 µM; hit rate 0.66% among 360,000; in the data active means enhancement above about 30%; further: 0% is about no effect
#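 Enhancer read-out: after compound pinning and an initial kinetic agonist-mode read, an EC20 of TRH (10 nM final) was injected and fluo-8 calcium signal (Ex 480/Em 530) followed at 1 s/cycle for 100 cycles in TRHR-expressing cells.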
# D1 antagonist = antagonists of human D1 dopamine receptor; hit rate 3.2% among 360,000; AID 504652; HEK293 TREx D1 cells, calcium flux, dopamine EC80; stronger effect = lower value; activity change, negative = inhibition, % at 10 µM; in the data active means activity change below about -30%; further: on the % scale 0 is the no-effect control and ±100 the full control effect
#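 Using tetracycline-induced force-coupled D1 Hek293 cells and a calcium dye, signals were followed for 180 s after compound, then for 180 s after EC80 dopamine, to detect inhibitors.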
# D1 PAM = human D1 dopamine receptor positive modulation. potentiation, % at 10 µM. hit rate 0.036% among 360,000. AID 504651. P21728. HEK293 TREx D1 cells, calcium flux, dopamine EC20 potentiation; in the data active means potentiation above about 30%; further: 0% is about no effect
# D1 agonist = human D1 receptor agonism; P21728; HEK293 T-REx D1 cells, calcium flux, agonist mode; activation, % at 2 µM; hit rate 1% among 360,000; AID 504660; further: 0% is about no effect
#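 Inducible HEK293 T-REx D1 cells, force-coupled to calcium signalling, were plated at 4000 cells/well with tetracycline and held overnight at 30 C. After no-wash calcium dye loading, compound-evoked calcium rise over 180 s flagged agonists.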
# The depositor's hits bear a star; ! = not active in a repeat. Unless noted, no stated cut-off is given here; in the data, active means activation above about 30%; inactive means the rest.
SMILES,TRHR agonist,TRHR enhancer,D1 antagonist,D1 PAM,D1 agonist
N#C/C(=C\c1cccnc1)c1nc2c(s1)CCCC2,2,1,3,2,4
COC(=O)[C@@H](N)Cc1ccc(O)c(O)c1,1,-28,-53*,-6,-2
CCOc1ccc(NC(=O)C2CCN(S(=O)(=O)c3ccc4c(c3)CC(C)N4C(C)=O)CC2)cc1 (stereo not given),-1,-2,10,-4,2
COc1ccc(/C=C/C(=O)Nc2cccc(C(C)=O)c2)cc1,0,5,-40*,-4,4
O=C(COc1ccc2c(-c3ccccc3)cc(=O)oc2c1)Nc1cccnc1,1,-2,-33*,-10,20
CCOc1ccc(OCC)c(Nc2nc3ccc(C(=O)c4ccccc4)cc3n3cnnc23)c1,-1,-6,-7,-1,1
CC1CCc2cc(F)ccc2N1C(=O)CSc1nnc2c(n1)[nH]c1ccc(F)cc12 (stereo not given),1,0,-37*,-8,13
CCOC(=O)N1CCN(C(=O)c2ccc(Cn3c(=S)[nH]c4ccc(Br)cc4c3=O)cc2)CC1,1,3,-12,-2,3
O=C(Cc1ccccc1F)Nc1ccc(SC(F)F)cc1,-1,-4,15,-3,8
CCn1c(C)c(C)c2cc(C(=O)NCc3ccc(F)cc3)ccc21,-1,5,16,-4,34*
Cc1ccccc1-c1nc(CN2CCC(C(=O)NCCC3=CCCCC3)CC2)c(C)o1,1,7,-28,-5,31*
Cc1cc(NC(=S)N(CCN2CCCCC2)Cc2ccco2)ccc1Cl,1,3,-38*,-10,1
CCCCCCCCCCOC(=O)Cn1c(COc2ccccc2C)[n+](C)c2ccccc21,1,-7,4,-4,76*
OC(CNc1ccccc1)COc1ccc(OCC(O)CNc2ccccc2)cc1 (stereo not given),2,2,-40*,-7,18
CSc1ccc(S(=O)(=O)NCC(=O)OCC(=O)N(Cc2ccccc2)C(C)C)cc1[N+](=O)[O-],0,-8,-35*,-10,0
CCc1ccc(-c2cn3c(n2)SCC3)cc1,0,-11,-86*,0,1
Brc1cccc(CNCC2CCCO2)c1 (stereo not given),1,-7,8,0,0
COc1cc(OC)cc(C(=O)Nc2cc3c(cc2N2CCOCC2)n(C)c(=O)n3C)c1,-1,-4,11,-1,1
c1ccc(-n2nnnc2-n2ccnc2)cc1,2,4,-97*,0,1
Fc1ccc(NC(=S)N2N=CCC2c2ccccc2)cc1 (stereo not given),-1,6,-2,-4,77*
NC(=Nc1ccc(Cl)cc1)c1ccccc1,31*,-19,-53*,-3,71*
CCCCC(=O)NC(=S)NNC(=O)c1ccc(Cl)cc1Cl,0,1,-21,0,0
Cn1nnnc1SCCCNCc1cccc(OCc2ccccc2F)c1,1,-3,-4,-1,45*
Cc1ccc2sc(N(CCN(C)C)C(=O)c3ccc4ccccc4c3)nc2c1C,0,-1,2,-3,7
Cc1cccc(Cn2c(COc3ccc(Cl)cc3)nc3ccccc32)c1,4,0,-9,-3,32*
SMILES,TRHR agonist,TRHR enhancer,D1 antagonist,D1 PAM,D1 agonist
COc1ccc(OC)c(CCNc2ncnc3onc(-c4ccc(Cl)cc4)c23)c1,2,-10,-3,0,11
CCc1ccc(-c2cc(C)no2)cc1S(=O)(=O)Nc1ccc(C)cn1,-1,-3,-45*!,2,0
Cc1ccccc1NC(=S)N(CCN1CCCCCC1)Cc1cccs1,1,2,-16,-5,1
CC(CN1c2ccccc2Sc2ccccc21)N(C)C (stereo not given),0,-6,-8,-3,3
Cc1ccc(-c2nc(N)c3c(-c4ccc(C)cc4)nn(C(C)(C)C)c3n2)cc1,1,-1,-46*,-20,2
CC(=O)c1cc(CN2CCCCC2)cc(OC(C)C)c1,0,-1,-45*,-7,3
Cc1ccc(CNC(=O)c2nnn(Cc3ccc(F)cc3)c2N)cc1,0,6,-9,-4,8
CCCN1C[C@H](CSC)C[C@@H]2c3cccc4[nH]cc(c34)C[C@H]21,1,-7,-88*,-6,51*
COCCn1c(SCC(=O)NC2CCCC2)nc2c(c1=O)SCC2,1,-3,2,5,6
COc1ccc(/C=C2\SC(=Nc3ccccc3)NC2=O)cc1,2,10,1,-6,3
CCOC(=O)CN(C(=O)CSc1nnc(C)n1-c1ccccc1)c1ccccc1,0,-20,-52*,-4,1
CCOc1cc(/C=N/n2c(COc3ccccc3)n[nH]c2=S)ccc1O,0,6,0,-4,102*
COc1ccc(N(C(=O)c2ccco2)S(=O)(=O)c2cc(OC)ccc2OC)cc1,-1,-10,-35*,-18,4
O=C(NC1CCCC1)C(c1ccncc1)N(C(=O)c1csnn1)c1ccccc1F (stereo not given),0,28,9,1,-2
COc1ccc(NC(=O)c2ccco2)cc1NC(=O)COc1ccc(C)cc1C,1,9,-13,-5,1
COc1ccc(-c2noc(N3CCC(C(=O)NCc4ccccc4Cl)CC3)n2)cc1,0,-2,-47*,-8,7
CC(C)NC(=O)CC(=O)Nc1ccc2nc3n(c(=O)c2c1)CCCCC3,0,14,-10,2,1
CC(C)N(C(=O)Cn1cc(S(=O)(=O)Cc2ccc(C(F)(F)F)cc2)c2ccccc21)C(C)C,1,-1,-7,-4,4
Cc1oc(C)c(C(=O)Nc2ccc(CC(=O)O)cc2)c1C(=O)Nc1ccc(CC(=O)O)cc1,1,6,7,-3,0
CC(C)[C@H](NC(=O)C1CCN(S(=O)(=O)c2ccc(F)cc2)CC1)C(=O)NCc1ccco1,-1,0,-22,-8,2
COc1cc(OC)c(NS(=O)(=O)c2ccc3c(c2)NC(=O)CO3)cc1Cl,0,-8,-8,-1,8
Nc1c(C(=O)NCc2ccc3c(c2)OCO3)nnn1CC(=O)Nc1ccc(Br)cc1,-2,9,5,-4,6
